# Data taken from PubChem BioAssay AID504832 (National Center for Advancing Translational Sciences (NCATS), 2011).
# About 18,000 (5.8%) of roughly 310,000 compounds were called active. Not shown: some 22% with an inconclusive outcome. The list comes from a sample in which actives are over-represented; it also holds similar structures and randomly drawn compounds. Entries that show only a call come without a potency. Values without a mark were called inactive. The call rests on the fitted dose curve; in most records, active means well fitted inhibition curve with a large enough effect; inconclusive means small, poorly fitted or top-dose-only effect, or another doubt; inactive means no such curve, though single readings can be large or run the other way.
# Assay: Primary qHTS for delayed death inhibitors of the malarial parasite plastid, 48 hour incubation
# Settings: P. falciparum luciferase growth in erythrocytes; series mostly up to 28.7 µM
# Source text: The goal of this screen is to discover new antimalarial compounds that act by inhibiting the development of the apicoplast in the malarial parasite Plasmodium falciparum. The biochemical processes that make this organelle essential for erythrocytic stage parasites are not well understood. However, antibiotics such as azithromycin and tetracycline, which target the apicoplast translational machinery, have a potent antimalarial effect.
# We have developed a cell-based assay that measures parasite growth based on the expression of an integrated copy of a firefly luciferase reporter. To detect small molecules that cause this "delayed death" phenotype, erythrocytes infected with the luciferase-expressing parasites were incubated with compounds for either one or two generations, corresponding to 48 and 96 hours, respectively. Compounds that inhibit parasite growth in the second generation, but not the first, should be enriched in antimalarials that target the apicoplast. Growth inhibition is detected by a decrease in luciferase activity.
# Assay Provider: David Fidock and Eric Ekland, Columbia University
# Keywords: NIH Roadmap, MLPCN, MLI, MLSMR, qHTS, NCGC, qHTS, malaria, luciferase, viability
# Four microliters of culture medium (RPMI 1640 with 0.5% w/v Albumax (GIBCO), 24 mM sodium bicarbonate and 10 ug/mL gentamycin) were dispensed by a Multi-drop Combi into white solid 1536-well plates (Grenier) and 23 nL compound was added by a pin tool. Four microliters of infected erythrocytes (2% hematocrit, 0.1% parasitemia final concentration) in culture medium were dispensed and the plates incubated for 48 hours at 37 C in 5% CO2. Two microliters of luciferase detection reagent was added and luminescence was detected by a ViewLux (PerkinElmer) reader.
# Potency means the concentration at half of the fitted maximal effect.
Structure (SMILES),Potency,"activity change, negative = inhibition"
O=C(COc1coc(CN2CCN(c3ccccc3)CC2)cc1=O)Nc1ccccc1F,inactive,
Cn1c(-c2ccccc2)c[n+]2c1CCCCC2,inactive,
Cc1csc(NC(=O)C2=COCCO2)n1,inactive,
Cc1ccc(C)c(N2CCN(C(=O)CCCCCn3c(=S)[nH]c4ccc(N5CCOCC5)cc4c3=O)CC2)c1,7.38 µM (active),
CN1CCC[C@@H]1CCO[C@](C)(c1ccccc1)c1ccc(Cl)cc1,12 µM (active),
O=S(=O)(c1ccc(SCc2ccccc2)nc1)N1CCCCCC1,inactive,
Cc1ccc(NC(=O)c2cccc(S(=O)(=O)N3CCCc4ccccc43)c2)nc1,4.15 µM (active),
COc1ccc(CCNC(=S)N2CCN(S(=O)(=O)c3ccc(Cl)cc3)CC2)cc1,inactive,
O=c1[nH]c(N2CCN(Cc3ccc4c(c3)OCO4)CC2)nc2c1CCCC2,,11.4% [at 5.75 µM]
COc1ccccc1C(=O)N1CC2(C)CC1CC(C)(C)C2 (centres undefined),inactive,
O=C(NCCO)C(=O)NCC(c1ccc2c(c1)OCO2)N1CCN(c2ccc(F)cc2)CC1 (centres undefined),inactive,
COc1ccc(N2CCN(C(=O)c3ccccc3NC(=O)C3=C(C)OCCS3)CC2)cc1,inactive,
COc1cc(C(=S)N2CCOCC2)cc(OC)c1OC(=O)c1ccc([N+](=O)[O-])cc1[N+](=O)[O-],inactive,
O=C1N/C(=C/c2cccs2)C(=O)N1Cc1ccc(F)cc1,inactive,
Cc1ccc(S(=O)(=O)N(CCCN(C)C)Cc2ccc3c(c2)OCO3)cc1,inactive,
O=C(Nc1cccc(-n2cnnn2)c1)c1cccnc1,inactive,
CC1(c2ccc(Cl)cc2Cl)NC(=O)N(CC(=O)Nc2cccnc2Cl)C1=O (centres undefined),inactive,
Cc1cc(C(F)(F)F)nc(SCC(=O)Nc2nccs2)n1,inactive,
O=C(CN1CCCCCC1)Nc1c(Cl)cc(Cl)cc1Cl,inactive,
CCn1cc(C(=O)N2CC(C)CC(C)C2)c(=O)c2cc(S(=O)(=O)N3CCCC3)ccc21 (centres undefined),inactive,
CCCCSCCCNC(=O)C1CCC(CNS(=O)(=O)c2ccc(NC(C)=O)cc2)CC1 (centres undefined),inactive,
O=C(c1cc(COc2ccc(F)c(F)c2)on1)N1CCOCC1,inactive,
CN(C)c1cccc(C(=O)N2CCC(n3nccc3NC(=O)C3CCOC3)CC2)c1 (centres undefined),inactive,
CCSc1nnc(NC(=O)Cc2ccccc2OC)s1,inactive,
COc1ccc(OCCNC(=O)c2cc(C3CC3)nc3c2cnn3C(C)C)cc1,13.1 µM (active),

Structure (SMILES),Potency,"activity change, negative = inhibition"
COCC(=O)N1CCc2ccc(NC(=O)c3ccccc3Cl)cc2C1,inactive,
C=CCN1CN(S(=O)(=O)c2ccc(OC)cc2)c2nc3ccccc3nc21,inactive,
O=C(CN1C(=O)COc2ccccc21)NCCN1CCc2ccccc2C1,inactive,
COCCn1c(SCC(=O)Nc2ccccc2F)nc2c(c1=O)SCC2,inactive,
Cc1cc(C)c(NC(=O)C[N+](C)(C)CC(O)COc2cccc3ccccc23)c(C)c1 (centres undefined),5.22 µM (active),
COc1cccc(NC(=O)c2cc(S(=O)(=O)N3CCc4ccccc43)cn2C)c1,inactive,
Cc1ccc(Nc2ncnc3c2cnn3C)c(C)c1,inactive,
CC(C)(C)NC(=O)C(=O)NN=C1CCCCCCC1,inactive,
Cc1c(NC(=O)C(C)Oc2cccc(Cl)c2)c(=O)n(-c2ccccc2)n1C (centres undefined),inactive,
Cc1ccc2c(c1)N(CC(=O)NCC1CCCO1)C(=O)CO2 (centres undefined),inactive,
Cc1ccnc(N2CCCC(C(=O)NC3CC3)C2)n1 (centres undefined),inactive,
CCOc1ccc(N(C)S(=O)(=O)c2cnc[nH]2)cc1,inactive,
Cc1ccccc1C(=O)N1CCC(C(=O)Nc2ccc(S(=O)(=O)N(C)C(C)C)cc2)CC1,9.28 µM (active),
Cc1ccc(N2C(=O)C3N=NN(CC(=O)N4N=C(c5cccc6ccccc56)CC4c4ccccc4)C3C2=O)cc1 (centres undefined),13.1 µM (active),
O=S(=O)(/C=C/c1ccccc1)N1CCNCC1,inactive,
CCN1CCN(C(c2cccnc2)c2cc(Cl)c3cccnc3c2O)CC1 (centres undefined),4.15 µM (active),
COc1ccc(CNC(=O)COc2ccccc2C(=O)c2cnn(-c3ccccc3)c2)cc1OC,inactive,
Oc1ccccc1N1CCN(c2ncnc3sc(-c4ccccc4)cc23)CC1,13.1 µM (active),
CCN1CCN(Cc2c(O)ccc3c(=O)c(-c4ccc(OC)c(OC)c4)c(C(F)(F)F)oc23)CC1,7.38 µM (active),
CC(C)CCN(C(=O)c1csnn1)C(C(=O)NC1CCCC1)c1ccccc1 (centres undefined),inactive,
COc1ccc(NC(=O)Cn2ncn3c(cc4ccccc43)c2=O)c(OC)c1OC,10.4 µM (active),
NC(=O)c1ccccc1NC(=O)c1ccccc1F,inactive,
NC(=O)Cn1cc(/C=N\NS(=O)(=O)c2ccccc2)c2ccccc21,inactive,
O=C(CSc1nc2ccccc2c(=O)n1CCCO)NC1CC1,inactive,
CCCn1nc(NS(=O)(=O)c2ccc(F)cc2)c2cc3ccccc3nc21,inactive,

Structure (SMILES),Potency,"activity change, negative = inhibition"
CCC1C(C#N)=C(SC)NC2=C1C(=O)CC(C)(C)C2 (centres undefined),inactive,
CCOc1ccc2nc(N(CCCN(C)C)C(=O)c3ccc(C(=O)c4ccccc4)cc3)sc2c1,10.4 µM (active),
COCCn1c(SCC(=O)Nc2ccc3c(c2)CCC3)nc2ccccc2c1=O,inactive,
COc1ccc(S(=O)(=O)NC(C)C(=O)NCc2ccncc2)cc1Cl (centres undefined),inactive,
NS(=O)(=O)c1ccc(NC(=S)N2CCCC2)cc1,inactive,
O=C(Nc1c2c(nn1-c1ccccc1)CS(=O)(=O)C2)C1CCCC1,inactive,
NC(=O)NC(CC(=O)NNC(=O)c1ccccn1)c1ccc(Cl)cc1 (centres undefined),inactive,
Cc1cccc(C(=O)NCC(=O)OCC(=O)N2CC3(C)CC2CC(C)(C)C3)c1 (centres undefined),inactive,
Cc1ccc(NC(=O)CSc2nnc(CNC(=O)c3ccccc3F)o2)cc1Cl,inactive,
O=C(Cn1nc(C(=O)O)c2ccccc2c1=O)Nc1ccc(F)cc1,inactive,
Cn1cccc1C(=O)NNC(=O)COc1ccc(Br)cc1,inactive,
COC(=O)c1ccc(N2CCOCC2)c(NC(=O)c2ccc3c(c2)OCCO3)c1,inactive,
Cn1c(SCC(=O)OC2CCCCC2)nnc1-c1ccc(S(=O)(=O)N2CCCC2)cc1,2.62 µM (active),
COc1cccc(C(O)c2nc3ccccc3n2C)c1 (centres undefined),inactive,
CC(=O)N1CCN(C(=O)c2cccc(S(=O)(=O)Nc3ccc(C)cc3)c2)CC1,inactive,
O=C(NCc1ccccc1)C(c1ccccc1)N(C(=O)c1csnn1)c1ccc(F)cc1 (centres undefined),inactive,
Cc1c(Cl)cccc1NC(=O)CCC(=O)N/N=C/c1ccco1,inactive,
Cc1cc(N2CCN(c3ccccc3)CC2)nc(N2CCOCC2)n1,inactive,
CCN1C(=O)[C@@H]2[C@@H](c3ccc(-c4cccc(Cl)c4)cc3)N3CCC[C@@]3(C(=O)OC)[C@@H]2C1=O,11.7 µM (active),
Cc1ccccc1OCC(=O)N(Cc1cccc(F)c1)C1CCS(=O)(=O)C1 (centres undefined),inactive,
O=C(CSc1nc(=O)n2ccccc2n1)Nc1ccc2c(c1)OCCO2,inactive,
CCn1cc(C(=O)NCCC(=O)NCCO)c(=O)c2cc3c(cc21)OCO3,inactive,
COc1cccc(N(C(=O)CNC(=O)c2ccco2)C(C(=O)NC2CCCCC2)c2cccnc2)c1 (centres undefined),inactive,
Cc1nc(C)c(-c2nnc(-c3cccc(S(=O)(=O)N(C)C)c3)o2)cc1C(=O)NN,inactive,
CC(C)Oc1ccc(CCC(=O)NNC(=S)NCc2ccccc2)cc1,1.65 µM (active),

Structure (SMILES),Potency,"activity change, negative = inhibition"
COc1ccccc1C(=O)NC(=O)COC(=O)c1ccco1,inactive,
Cc1oc2c(c1C(=O)N1CCOCC1)C(=O)c1ccccc1C2=O,4.15 µM (active),
CCn1c(=N)c(S(=O)(=O)c2ccc(F)cc2)cc2c(=O)n3ccccc3nc21,inactive,
CCCCc1ccc(NC(=O)NCc2cccnc2)cc1,inactive,
CN(C)S(=O)(=O)c1ccc(N2CCCC2)c(C(=O)Nc2cccc(F)c2)c1,inactive,
O=S(=O)(c1cccc(-c2cn3ccccc3n2)c1)N1CCCC1,inactive,
CN(C)C(=O)CCC(=O)N1CCCCC1C(=O)Nc1ccc(Oc2ccccc2F)cc1 (centres undefined),inactive,
COc1ccc(F)cc1C(=O)COC(=O)c1n[nH]c(=O)c2ccccc12,inactive,
Cc1onc(C(=O)Nc2ccc3c(c2)OCO3)c1[N+](=O)[O-],inactive,
COC(=O)c1cc(C(=O)CSc2nc(C)cc(C)n2)ccc1O,inactive,
COCc1c(C(=O)N/N=C(\C)c2ccncc2)nnn1-c1nonc1N,inactive,
CC(C)CNC(=O)C(=O)NCC(c1ccc2c(c1)OCO2)N1CCOCC1 (centres undefined),inactive,
CSc1ccccc1NC(=O)C(C)N1C(=O)c2ccccc2S1(=O)=O (centres undefined),inactive,
Fc1ccc2[nH]c3c(N4CCSCC4)ncnc3c2c1,4.65 µM (active),
O=C(NCc1cccnc1)C12CC3CC(CC(C3)C1)C2,inactive,
COc1cccc(C(=O)Nc2ccc(N3CCCC3)cc2)c1,inactive,
COc1ccc(CCN(C)C(=O)C2CCCN(Cc3ccc(OC)c(OC)c3)C2)cc1OC (centres undefined),inactive,
COc1cc(N=Cc2c(O)c3ccccc3oc2=O)c(OC)cc1Cl,inactive,
Cc1cc(=O)n2nc(N3CCCC(C(=O)NCc4ccc(Cl)cc4)C3)sc2n1 (centres undefined),inactive,
COc1ccc(C2C(C(=O)Nc3ccccc3OC)=C(C)Nc3nnnn32)c(OC)c1 (centres undefined),inactive,
COc1ccc(/C=C2/C(=O)N(c3ccccc3)N=C2C)c(OC)c1,inactive,
O=C(CSc1nc2ccccc2c(=O)[nH]1)Nc1nc(-c2ccc(Br)cc2)cs1,inactive,
COc1ccccc1NC(=O)C1=C(C)Nc2nnnn2C1c1cccc(Br)c1 (centres undefined),inactive,
COc1ccc(CCNC(=O)c2nnc(CS(=O)(=O)c3ccccc3)o2)cc1OC,2.33 µM (active),
